Here are results for 29 compounds from PubChem BioAssay AID687042 (Broad Institute, 2013).

The structures appear in SMILES notation. Activity calls are given as the source filed them.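 Rule for the calls: active = absorbance drop of 50% or more relative to neutral controls, with potency under twice the top valid dose; inactive = the rest, including effects in the opposite direction.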

This assay deals with Protein disulfide-isomerase A6 (Homo sapiens) (UniProt Q15084). The assay is described as follows: ERp5 insulin-reduction activity inhibitors – biochemical, insulin aggregation, absorbance, dry powder, set 2, selectivity assay for PDI inhibitor project, dose response (AID 687042). The settings on record: absorbance 650 nm; series mostly up to 35 µM.
Chain of Protein disulfide-isomerase A6 (Homo sapiens) (Q15084 whole entry, looked up): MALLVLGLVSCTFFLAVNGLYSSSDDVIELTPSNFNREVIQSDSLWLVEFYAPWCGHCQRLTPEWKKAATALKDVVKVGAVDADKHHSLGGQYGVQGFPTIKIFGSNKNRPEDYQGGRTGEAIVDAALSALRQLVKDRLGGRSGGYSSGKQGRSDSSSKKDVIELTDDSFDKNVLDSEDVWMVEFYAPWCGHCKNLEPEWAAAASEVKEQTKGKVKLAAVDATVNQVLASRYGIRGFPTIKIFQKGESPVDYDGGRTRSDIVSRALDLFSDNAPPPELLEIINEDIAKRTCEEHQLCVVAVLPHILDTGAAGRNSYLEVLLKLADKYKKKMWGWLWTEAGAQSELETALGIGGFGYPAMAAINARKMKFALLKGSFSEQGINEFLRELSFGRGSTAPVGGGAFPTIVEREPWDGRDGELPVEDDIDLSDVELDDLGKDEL
`CCOC(=O)C1(CCOC)CCN(Cc2ccc(O)c(Cl)c2)CC1`: the compound was called inactive.
Take `C=CCOc1ccc(CN2CCC(CCOc3ccccc3)(C(=O)NC3CCCC3)CC2)cc1Cl`: the result was inactive.
Consider `CCOC(=O)C1(CCOc2ccccc2)CCN(C(=O)OC(C)(C)C)CC1`, for which the outcome was inactive.
On to `C/C1=C\[C@@H](O)C(C)(C)CCCC2(C)OC2C[C@@H]1OC(=O)c1ccc(O)cc1` (some centres undefined), for which the compound was classed as inactive.
For the compound `O=C(NC1CCCC1)C1(CCOc2ccccc2)CCN(Cc2ccc(O)c(Cl)c2)CC1`, the result was inactive.
With `C=CCOc1ccc(CN2CCC(CCOc3ccccc3)(C(=O)OCC)CC2)cc1Cl`, the result was inactive.
Regarding `CCNC(=O)C1(CCOc2ccccc2)CCN(Cc2ccc(O)c(Cl)c2)CC1`, the result was inactive.
As for `CCOC(=O)C1(CCOc2ccccc2)CCN(Cc2ccc3[nH]c(=O)oc3c2)CC1`, the call was inactive.
Under `CCOC(=O)C1(CCOc2ccccc2)CCN(Cc2ccc(OC)c(Cl)c2)CC1` stands “inactive”.
As for `CCOC(=O)C1(CCOC)CCCN(Cc2ccc(Cl)cc2)C1` (centres undefined), the entry is “inactive”; as for `C=CCOc1ccc(CN2CCC(CCOc3ccccc3)(C(=O)N3CCCC3)CC2)cc1Cl`, “inactive”.
As for `CCOC(=O)C1(CCOc2ccccc2)CCN(Cc2cccc(Cl)c2)CC1`, the outcome was inactive.
For the compound `C=CCOc1ccc(CN2CCC(CCOc3ccccc3)(C(=O)O)CC2)cc1Cl`, the result was inactive.
As to `CCOC(=O)c1c(CN2CCN(CCO)CC2)n(-c2ccccc2)c2cc(Br)c(O)cc12`, the call was inactive.
With `CCN(C)C(=O)C1(CCOc2ccccc2)CCN(Cc2ccc(O)c(Cl)c2)CC1`, the compound was classed as inactive.
Take `CCOC(=O)C1CCN(C(=O)OC(C)(C)C)CC1`: the call was inactive.
As to `CCOC(=O)C1(CCOc2ccccc2)CCN(Cc2ccc(OC)cc2)CC1`, the compound was called inactive.
With `O=C(N1CCCC1)C1(CCOc2ccccc2)CCN(Cc2ccc(O)c(Cl)c2)CC1`, the compound was called inactive.
On to `C=CCOc1ccc(CN2CCC(CCOc3ccccc3)(C(=O)N(C)CC)CC2)cc1Cl`, for which the call was inactive.
Under `CCOC(=O)C1(CCOc2ccccc2)CCN(Cc2ccc(O)cc2)CC1` stands “inactive”; under `CCOC(=O)C1(CCOc2ccccc2)CCN(C(=O)c2ccc(O)c(Cl)c2)CC1`, “inactive”; under `CC(C)(C)OC(=O)C1(CCOc2ccccc2)CCN(Cc2ccc(O)c(Cl)c2)CC1`, “inactive”.
Under `CC(C)OC(=O)C1(CCOc2ccccc2)CCN(Cc2ccc(O)c(Cl)c2)CC1` stands “inactive”.
As for `O=C(Nc1ccccc1)C1(CCOc2ccccc2)CCN(Cc2ccc(O)c(Cl)c2)CC1`, the compound was called inactive.
As for `C=CCOc1ccc(CN2CCC(CCOc3ccccc3)(C(=O)NCC)CC2)cc1Cl`, the call was inactive.
As for `CCOC(=O)C1(Cc2cccc(OC)c2)CCN(Cc2ccc(O)c(Cl)c2)CC1`, the compound was classed as inactive.
For `C/C1=C\C[C@H](OC(=O)c2ccc(O)cc2)/C(C)=C/[C@@H](O)C(C)(C)CCC1`, the result was inactive.
As for `CCOC(=O)C1(Cc2ccccc2)CCN(Cc2ccc(O)c(Cl)c2)CC1`, the entry is “inactive”.
With `CCOC(=O)C1(CCOc2ccccc2)CCN(Cc2ccc(O)c(Cl)c2)CC1`, the compound was called inactive.
